Assay outcomes: PubChem, National Center for Advancing Translational Sciences (NCATS)
ERK AVP inh: vasopressin-driven ERK pathway inhibition | HEK293-V1b, vasopressin-stimulated pERK AlphaScreen | Potency, µM (titrated, usually from 57.5 µM), most hits filed as inhibitors | 72,000 compounds, 0.99% hits; also: nearly all actives have a fitted effect of over 55% in size
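qHTS, compounds titrated on V1b-expressing HEK293 cells. Preincubation 30 min at 37C, vasopressin 25 nM for 5 min, lysis 10 min, bead incubation 5 hr at room temperature.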
HBB splice mod: alters splicing of the hemoglobin beta chain. HBB splicing reporter cell assay, activation; EGFP reporter with mutant IVS2-654 intron; response scale: normalised to 500 nM splice-correcting PNA. Potency, µM (doses to about 46.1 µM), actives largely listed as activators. 65,000 compounds, 0.06% hits
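HeLa cells stably expressing EGFP interrupted by mutant beta-globin intron 2 (IVS2-654), 500/well in 2% FCS. Treated with compound for 2 days at 37C. Splicing correction scored as total well GFP intensity (488 nm excitation, 500-520 nm emission); 500 nM antisense PNA served as control.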
HEK293 cAMP ctrl: parental HEK293 cAMP activation (counter-screen); parental HEK293 CNG cAMP sensor, membrane potential fluorescence; Potency, µM (series often up to 57.1 µM), most hits filed as activators; 73,000 compounds, 2.5% hits; also: nearly all actives have a fitted effect of over 55% in size
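Parental HEK 293 cells stably expressing a cAMP-gated CNG channel were loaded with membrane potential dye containing 100 uM RO 20-1724 for 60 min. Compound added for 30 min; depolarization read as fluorescence intensity at 590 nm.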
UbGFP stabilizer: ubiquitin-GFP accumulation via proteasome inhibition. AID 526. 67,000 tested, under 10 active. Potency, µM (titrated, usually from 45.9 µM), actives largely listed as activators. Ubiquitin-GFP reporter cells, proteasome inhibition, GFP fluorescence; response scale: untreated = 0%, 10 µM MG-132 = 100%; active = well fitted activation curve with a large enough effect, not every such curve was filed as active; inconclusive = small, poorly fitted or top-dose-only effect, or another doubt; inactive = no such curve, though single readings can be large or run the other way
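Proteasome blockade was scored as a rise in GFP-expressing U2OS cells carrying a ubiquitin(G76V)-GFP construct, imaged after 4 hr compound treatment at 37 °C across a 46 uM–2.9 nM series.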
TSHR ag: activates the human thyroid stimulating hormone receptor. Potency, µM (doses to about 57.1 µM), usual class: activators. HEK293-CNG-TSHR cells (CNG channel as cAMP sensor), membrane potential dye, cAMP. 73,000 compounds, 0.48% hits; active = well fitted activation curve with a large enough effect in the main read-out, with a control signal flat, not every such curve was filed as active; inconclusive = small, poorly fitted or top-dose-only effect, or a change in a side signal; inactive = no such curve, though single readings can be large or run the other way; reference of the percent scale not stated here;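 also: the control signal comes from parental cells without the receptor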
Target sequence (P16473 whole entry, looked up): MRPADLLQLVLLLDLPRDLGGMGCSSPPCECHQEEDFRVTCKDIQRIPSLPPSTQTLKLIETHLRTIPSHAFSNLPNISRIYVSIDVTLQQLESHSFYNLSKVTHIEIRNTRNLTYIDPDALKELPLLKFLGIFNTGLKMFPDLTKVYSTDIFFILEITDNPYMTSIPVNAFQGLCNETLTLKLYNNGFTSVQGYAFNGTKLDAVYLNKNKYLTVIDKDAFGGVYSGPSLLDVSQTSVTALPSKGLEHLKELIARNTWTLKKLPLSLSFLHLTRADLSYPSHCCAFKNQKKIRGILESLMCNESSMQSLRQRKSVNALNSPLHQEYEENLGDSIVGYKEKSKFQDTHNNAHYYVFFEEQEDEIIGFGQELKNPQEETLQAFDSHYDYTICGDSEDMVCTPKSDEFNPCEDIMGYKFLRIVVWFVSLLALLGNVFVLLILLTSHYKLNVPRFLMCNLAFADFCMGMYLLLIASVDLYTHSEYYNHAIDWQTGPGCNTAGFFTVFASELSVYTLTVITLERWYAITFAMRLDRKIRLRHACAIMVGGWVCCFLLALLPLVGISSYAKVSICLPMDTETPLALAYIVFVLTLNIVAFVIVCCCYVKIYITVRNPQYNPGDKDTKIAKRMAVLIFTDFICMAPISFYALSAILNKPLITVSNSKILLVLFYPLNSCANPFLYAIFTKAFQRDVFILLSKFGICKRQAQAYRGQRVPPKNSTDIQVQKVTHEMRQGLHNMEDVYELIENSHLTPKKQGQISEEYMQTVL
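HEK 293 cells stably expressing TSHR and a modified CNG channel, with CNG-only parental cells as counterscreen, were preloaded 60 min at room temperature with membrane potential dye containing 100 uM RO 20-1724. Compound exposure was 30 min, and depolarization was read as fluorescence at 590 nm.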
GFP derepression: epigenetic GFP locus derepression in mouse cells; mouse C127i GFP locus derepression, cytometry, 30 h; Potency, µM (doses to about 46.1 µM); 68,000 compounds, 0.09% hits; AID 597
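Locus derepression in mouse mammary C127i cells whose integrated CMV-GFP reporter is normally silent; GFP expression after 30 h compound treatment was quantified by counting fluorescent cells.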
Each line names hits and unclear results; the compound was inactive in the other large screens; ! = not active in a repeat. This is a sample that favours compounds with a hit; in the whole collection about 3.8% have one here. Unless noted, calls follow the shape of the dose curve; as a rule, active = well fitted curve in the direction sought with a large enough effect; inconclusive = small, poorly fitted or top-dose-only effect, or another doubt; inactive = no such curve, though single readings can be large; an effect the other way counts as inactive or inconclusive.

OCC1OC(/C=C\c2ccccc2)C=CC1Oc1ccc2c(c1)OCO2 (stereo not given)	HEK293 cAMP ctrl 4µM, TSHR ag inconclusive (no result: UbGFP stabilizer, GFP derepression)
COCCn1c(=O)c(C)nc2cnc(Oc3ccccc3)nc21	none
COc1cccc([C@@H]2Oc3ccc(OC)cc3/C(=N/O[C@@H](C)CN3CCCc4nc(C)c(C)cc43)[C@@H]2O)c1	HEK293 cAMP ctrl 4µM, TSHR ag inconclusive (no result: UbGFP stabilizer, GFP derepression)
O=C(NCc1ccc2c(c1)OCO2)c1ccc2snnc2c1	HEK293 cAMP ctrl 7.9µM, TSHR ag inconclusive
CCCCCCN(C(=O)CCCCCN1C(=O)NC(c2ccc(-c3ccccc3)cc2)C(C(=O)OCc2ccccc2)=C1C)C(C(=O)NCCCC)c1ccc(OCC(=O)O)c(C(=O)O)c1 (stereo not given)	none (no result: UbGFP stabilizer, GFP derepression)
C[C@@H]1c2ccccc2Cn2cc3c(c21)C(=O)c1cccc(OP(=O)(O)OCc2ccccc2)c1C3=O	none
COc1cccc(Cn2c(=O)c(-c3ccc(Cl)cc3)nc3cncnc32)c1	ERK AVP inh inconclusive
CCC(=O)N1CCN(c2ccc(NC(=O)c3cc4ccccc4o3)cc2Cl)CC1	ERK AVP inh 31.6µM, HEK293 cAMP ctrl inconclusive, TSHR ag inconclusive
O=c1c(-c2ccc(F)cc2)nc2cnc(Oc3cccc(Cl)c3)nc2n1C[C@H]1CCCO1	none
CC1(C)CC(NC(=O)c2coc(=O)c(Br)c2)CC(C)(C)N1	ERK AVP inh 20µM (no result: UbGFP stabilizer)
COC(=O)[C@@]1(Cc2ccc(OC)cc2)[C@H]2c3cc(C(=O)N4CCCC4)n(Cc4ccc(OC)c(OC)c4)c3C[C@H]2CN1C(=O)c1ccccc1	HEK293 cAMP ctrl 5.01µM, TSHR ag inconclusive (no result: UbGFP stabilizer, GFP derepression)
COCCn1c(=O)c(-c2ccc(F)cc2)nc2cnc(N3CCOCC3)nc21	none
c1ccc(-c2cc3c(-n4cccc4)ncnc3o2)cc1	HEK293 cAMP ctrl 20µM, TSHR ag inconclusive
N#CC(C(=O)NCc1ccccc1)c1nc2ccccc2nc1N1CCCC1 (stereo not given)	HBB splice mod 10µM, HEK293 cAMP ctrl inconclusive, TSHR ag inconclusive, GFP derepression inconclusive
O=C(CN1CCN(c2nc(-c3ccc(Cl)cc3)cs2)CC1)NCc1ccco1	ERK AVP inh 32µM
COc1ccc2c(c1)OC/C(=C/c1ccc(O)c(O)c1)C2=O	none (no result: HBB splice mod, HEK293 cAMP ctrl, UbGFP stabilizer, TSHR ag, GFP derepression)
CCN1C(=S)SC(=O)C1=C1C=C(C)OC(C)=C1	none
CN(C)c1ncc2nc(-c3ccc(F)cc3)c(=O)n(CCC#N)c2n1	none (no result: TSHR ag)
CCCn1c(-c2ccc(F)cc2)nc2c(N3CCC(N(C)C)C3)nc(C)nc21 (stereo not given)	HEK293 cAMP ctrl inconclusive, TSHR ag inconclusive (no result: GFP derepression)
COc1ccc(CCN2CCC(Nc3nc4ccccc4n3Cc3ccc(F)cc3)CC2)cc1	GFP derepression 10µM!
c1c[nH]c(CN2CCOCC2)n1	none
COC(=O)c1ccc(NC(=O)C2CCCN2S(=O)(=O)c2ccc(C)cc2)cc1 (stereo not given)	ERK AVP inh 25.1µM (no result: TSHR ag)
COc1ncc2nc(-c3ccc(Cl)cc3)c(=O)n(C[C@H]3CCCO3)c2n1	HEK293 cAMP ctrl inconclusive, TSHR ag inconclusive
CCCn1c(-c2ccc(F)cc2)nc2c(N3CCN(C)CC3)nc(C)nc21	HEK293 cAMP ctrl 15.8µM, TSHR ag inconclusive (no result: GFP derepression)
CCOC(=O)c1cc(-c2ccc3c(c2)OCCO3)nc2c1c(C)nn2CCC#N	HEK293 cAMP ctrl 20µM, TSHR ag inconclusive
COc1ccc(S(=O)(=O)N2CCSC2c2ccc(OC)c(OC)c2)cc1 (stereo not given)	none
COCCn1c(SCC(=O)N2CCC(C)CC2)nc2ccccc2c1=O	HEK293 cAMP ctrl 20µM, TSHR ag inconclusive
COc1ccc(/C=N/NC(=O)c2cc(-c3ccc(Cl)cc3)n[nH]2)cc1OC	none (no result: ERK AVP inh, HBB splice mod, UbGFP stabilizer, GFP derepression)
N=c1oc2c3c4c(cc2cc1C(=O)Nc1ccccc1)CCCN4CCC3	HBB splice mod 3.2µM, UbGFP stabilizer inconclusive
COc1ccc(C(=O)N2CCC3(CCCN(CC(C)C)C3)CC2)cc1	none
Cc1cccc(-c2nnc3sc(-c4ccccc4C)nn23)c1	HEK293 cAMP ctrl 31.6µM, TSHR ag inconclusive
COc1cccc(Cn2c(=O)c(C)nc3cnc(OCc4ccccc4)nc32)c1	HEK293 cAMP ctrl 16µM, TSHR ag inconclusive
